HT1080 IDH1KD tx: qHTS for induction of synthetic lethality in tumor cells producing 2HG: qHTS for the HT-1080-IDH1KD cell line | HT-1080 IDH1 knockdown viability, ATP luminescence, 48 h | Potency, µM (series often up to 46.1 µM), hits mostly cytotoxic | 360,000 compounds, 2% hits | AID 686971, 2013
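Knockdown cells (IDH1KD HT-1080) received compounds 2 h after plating at 750 cells/well and were kept 48 h at 37 °C in 5% FBS RPMI. A CellTiter-Glo luminescence read gave % activity for curve fitting.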
KB-3-1 cytotox: qHTS assay for MDR1-selective chemotherapeutics: Primary screen using the parental adenocarcinoma cell KB-3-1; KB-3-1 viability, CellTiter-Glo ATP luminescence, 72 h; Potency, µM (top dose mostly 46.1 µM), usual class: cytotoxic; 400,000 compounds, 1.4% hits; AID 1347075, 2019; further: nearly all actives have a fitted effect of over 60% in size
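Screening of KB-3-1 cells (DMEM, 10% FBS, phenol-red free) ran from lowest to highest compound concentration; after 72 h at 37 °C viability was read luminescently and curves fitted.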
TDP1 cell CPT: qHTS for Inhibitors of human tyrosyl-DNA phosphodiesterase 1 (TDP1): qHTS in cells in presence of CPT; chicken DT40 Tdp1-/-;hTDP1 cells + 20 nM CPT, ATP luminescence, 48 h; Potency, µM (top dose mostly 46.2 µM), usual class: inhibitors; 420,000 compounds, 12% hits; AID 686979, 2013; further: nearly all actives have a fitted effect of over 55% in size
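Chicken DT40 Tdp1-/- cells complemented with human TDP1, 400 cells/well, exposed to compounds plus 20 nM camptothecin for at least 48 h at 37 C; viability read as ATP content by CellTiter-Glo luminescence.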
KB-V1 MDR tox: qHTS assay for MDR1-selective chemotherapeutics: Primary screen using the drug-selected MDR subline cells KB-V1 | KB-V1 MDR cells viability, CellTiter-Glo, 72 h | Potency, µM (titrated, usually from 46.1 µM), actives largely listed as cytotoxic | 400,000 compounds, 3.4% hits | AID 1347076, 2019; further: nearly all actives have a fitted effect of over 60% in size
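Compound-treated KB-V1 multidrug-resistant cells, 72 h, 37 degrees C; viability by CellTiter-Glo. Fitted qHTS curves give the values.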
HT1080-NT tox: qHTS for induction of synthetic lethality in tumor cells producing 2HG: qHTS for the HT-1080-NT fibrosarcoma cell line; HT-1080-NT fibrosarcoma viability, CellTiter-Glo ATP luminescence, 48 h; Potency, µM (doses to about 46.1 µM), hits mostly cytotoxic; 360,000 compounds, 1.6% hits; AID 686970, 2013;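 further: NT is the 2HG producing partner of a matched IDH1 knockdown line; nearly all actives have a fitted effect of over 55% in size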
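Fibrosarcoma NT cells, 750 per well in 5% FBS RPMI, were exposed to compound for 48 hours. Viability: CellTiter-Glo luminescence.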
TDP1 cell noCPT: qHTS for Inhibitors of human tyrosyl-DNA phosphodiesterase 1 (TDP1): qHTS in cells in absence of CPT. DT40 Tdp1-/- hTDP1 cells, no CPT, ATP luminescence, 48 h. 420,000 compounds, 15% hits. AID 686978, 2013. Potency, µM (series often up to 46.2 µM), hits mostly inhibitors; further: nearly all actives have a fitted effect of over 55% in size
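Seeded 400 DT40-hTDP1 cells/well (vehicle DMSO, no 20 nM CPT); pinned compounds; ≥48 hr at 37 °C; CellTiter-Glo luminescence as viability measure.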
Hits are given with their value; 0 = inactive; ? = inconclusive; - = not tested or not shown; [ ] = another dose, or the depositor's remark. Rows were chosen to be rich in hits. Some 19% of all compounds tested hit in one or more screens of this group. The call rests on the fitted dose curve; in most records, active means well fitted curve in the direction sought with a large enough effect; inconclusive means small, poorly fitted or top-dose-only effect, or another doubt; inactive means no such curve, though single readings can be large; an effect the other way counts as inactive or inconclusive.

SMILES | HT1080 IDH1KD tx | KB-3-1 cytotox | TDP1 cell CPT | KB-V1 MDR tox | HT1080-NT tox | TDP1 cell noCPT
COc1cc(-c2nnc(SCC(=O)N3CCCc4ccccc43)o2)cc(OC)c1OC | - | 0 | ? | 2.6µM | - | 23µM
O=C(Nc1ccccn1)c1sc2ccccc2c1Cl | - | 0 | - | 0 | - | -
CCCS(=O)(=O)c1c(S(=O)(=O)CCC)c2ccccn2c1C(=O)OC | 0 | 0 | 21µM | ? | 0 | 16µM
N/C(=N\OC(=O)N1CCOCC1)c1ccc(Br)cc1 | 0 | 0 | 21µM | 21µM | ? | ?
Cc1ccccc1Nc1nc(N)nc(COC(=O)c2ccc3c(c2)OCCO3)n1 | 0 | 0 | 0 | 0 | 0 | ?
COc1ccccc1CC(=O)Nc1cc2oc3ccccc3c2cc1OC | ? | 0 | 25.9µM | 0 | ? | 16.4µM
CCCCN(C)CCNC(=O)c1cc(-c2cccnc2)nc2ccc(S(=O)(=O)N3CCC(C)CC3)cc12 | 0 | 0 | ? | 0 | ? | 15µM
COc1cc(OC)c(OC)cc1/C=C/C(=O)c1ccc(NS(=O)(=O)c2ccc(C)cc2)cc1 | 0 | 0 | ? | 14.6µM | 0 | ?
COc1ccc(NCc2cc3ccc(OC)cc3n(CC(=O)Nc3cccc(OC)c3)c2=O)cc1 | - | 0 | - | 0 | - | -
Cn1nc(CC(=O)Nc2ncc(Br)s2)c2ccccc2c1=O | 0 | 0 | 10µM | 0 | 0 | ?
COc1ccc(NC(=O)N2CC[C@@]3(CCCN(S(C)(=O)=O)C3)C2)cc1 | - | - | 0 | - | - | 0
CC(CC(=O)NNC(=O)c1cccc(Cl)c1)c1ccccc1 (configuration not stated) | 0 | 0 | 0 | 0 | 0 | 0
Cc1ccc(Cl)cc1N1CCN(c2ncnc3onc(C)c23)CC1 | - | ? | 6.5µM | ? | - | 5.8µM
CC(=O)Nc1ccc2nc(C)n(Cc3ccc(Cl)cc3)c(=O)c2c1 | 0 | 0 | 0 | ? | 0 | ?
O=c1[nH]c(=O)n([C@@H]2O[C@H](CO)[C@@H](O)[C@H]2O)cc1Br | - | - | 0 | - | - | 0
CCOc1cc(C2NC(=O)CCC2[N+](=O)[O-])cc(Br)c1OCC (configuration not stated) | 0 | 0 | 0 | 0 | 0 | 0
O=C(Nc1ccccc1)N1CC2(CCN(C(=O)c3cnccn3)CC2)C1 | - | - | 0 | - | - | 0
COC(=O)c1c([N+](=O)[O-])c(OC)c(OC)c(OC)c1[N+](=O)[O-] | 0 | 0 | 0 | 0 | 0 | 0
Cc1ccc2oc(C(=O)Nc3cc(C)on3)c(C)c2c1 | 0 | 0 | 0 | 0 | 0 | 5.8µM
CCNC(=O)n1cc(-n2cncn2)c(-c2ccccc2)n1 | 0 | 0 | 0 | ? | 0 | 0
COC(=O)CNC(c1ccccc1)c1cc(Br)ccc1NC(C)=O (configuration not stated) | 0 | 0 | 0 | 0 | 0 | 0
c1ccc(-n2ncc3c(NCCCN4CCOCC4)ncnc32)cc1 | 0 | 0 | 0 | 0 | 0 | 0
Cc1cc(O)c2c(CN3CCN(Cc4ccccc4)CC3)cc(=O)oc2c1 | 0 | 0 | ? | 0 | 0 | 15µM
COc1cccc(CN2C(=O)c3ccccc3Sc3ccc(C(=O)NCc4ccccc4)cc32)c1 | - | 0 | 0 | 0 | - | 0
CN(C)c1cccc(-c2nc(N3CCC(C(N)=O)CC3)ncc2F)c1 | - | 0 | - | 0 | - | -
SMILES | HT1080 IDH1KD tx | KB-3-1 cytotox | TDP1 cell CPT | KB-V1 MDR tox | HT1080-NT tox | TDP1 cell noCPT
O=c1[nH]c(CCC2CCCC2)nc2ccccc12 | 0 | 0 | ? | 16µM | 0 | 0
Cn1c(=O)[nH]c(=O)c2c1nc(Br)n2CCCSc1nc2ccccc2o1 | ? | ? | ? | ? | ? | 25.9µM
Cc1oc2ccc(O)cc2c1C(=O)c1ccc(Cl)cc1 | 0 | 0 | 0 | 0 | 0 | ?
O=S(=O)(c1c(F)cccc1F)N(CCc1ccc(F)cc1)C[C@@H](O)COCc1ccccc1 | 0 | 0 | ? | 0 | 0 | ?
O=C(NCC1CCCO1)C(Cc1ccccc1)N1C(=O)C2C3C=CC(C4CC34)C2C1=O (configuration not stated) | 0 | 0 | ? | 0 | 0 | ?
CCOc1cccc2sc(N(CCN(C)C)C(=O)c3cc4ccccc4cc3OC)nc12 | 21µM | 0 | 23µM | 0 | ? | ?
CCCCNC(=O)c1ccc(CS(=O)(=O)c2ccc(OC)cc2)o1 | 0 | 0 | ? | 0 | 0 | 0
O=C(COC(=O)c1cc2c(s1)CCC2)Nc1ccc(F)cc1 | 0 | 0 | ? | 0 | 0 | 14.6µM
COc1cccc(CNC(=O)c2cc(C)nc3c2c(C)nn3-c2cccc(F)c2)c1 | - | 0 | ? | 0 | - | ?
S=C1NC2=C(CCCC2=C2SCCS2)C(c2ccccc2)N1 (configuration not stated) | 0 | 0 | 0 | 0 | 0 | 16.4µM
CCc1ccccc1NC(=O)c1sc2nc3n(c(=O)c2c1C)CCC3 | - | 0 | 0 | 0 | - | ?
CC(C)C(NC(=O)c1ccccc1)C(=O)OCc1cc([N+](=O)[O-])cc2c1OCOC2 (configuration not stated) | 0 | 0 | 14.6µM | 0 | 0 | 11.6µM
COc1ccc(N2CCN(C(=O)C3CCN(S(=O)(=O)c4cccc5nonc45)CC3)CC2)cc1 | - | 0 | ? | 0 | - | 16µM
CCN(CC)c1ccc(CN(C(=O)Cc2coc3ccc(C)cc23)C2CCS(=O)(=O)C2)cc1 (configuration not stated) | - | ? | ? | ? | - | 23µM
CCOC(=O)c1[nH]c2ccc(OC)cc2c1NC(=O)CN1CCC2(CC1)OCCO2 | 0 | 0 | 0 | 0 | 0 | 0
O=C1[C@H]2[C@@H](c3ccc(Cl)cc3)N3C(=O)N(c4cccc(Cl)c4)C(=O)[C@@]3(Cc3ccccc3)[C@H]2C(=O)N1C1CCCCC1 | 0 | 0 | 10.3µM | 0 | 0 | 11.6µM
CCCOC(=O)c1c(-c2ccccc2)nc(CC)c(C(=O)SCC)c1CCC | 0 | 0 | ? | ? | 0 | 16µM
COc1cccc(-c2nc(SCc3cc(=O)c4cc(Cl)ccc4[nH]3)n[nH]2)c1 | - | 0 | 0 | 0 | - | 0
CC(=O)N(C)c1ccc(OCC(O)Cn2c(C)nc3ccccc32)cc1 (configuration not stated) | 0 | ? | 5.8µM | 0 | 0 | 6.5µM
COC(=O)[C@@]1(Cc2ccc(OC)cc2)[C@H]2c3cc(C(=O)N(C)C)n(Cc4ccc(OC(F)(F)F)cc4)c3C[C@H]2CN1C(=O)c1ccccc1 | 0 | ? | 21µM | ? | 0 | 21µM
Cn1c(C(=O)N2CCCC(C(=O)NCc3cccs3)C2)cc2sccc21 (configuration not stated) | 0 | 0 | ? | 0 | 0 | 0
CC1(C(=O)NS(=O)(=O)C2CC2)CCN(C(=O)c2ccc3c(c2)OCO3)C1 (configuration not stated) | 0 | 0 | 0 | 0 | 0 | 0
Cc1cccc(CCNC(=O)c2cnc3c(C)cccn3c2=O)c1 | - | 0 | 0 | 0 | - | ?
